Measured values as given in PubChem BioAssay (NCATS).
Inconclusive results are not listed. Activity calls are given as the source filed them. Calls follow the shape of the dose curve; as a rule, active = well fitted curve in the direction sought with a large enough effect; inconclusive = small, poorly fitted or top-dose-only effect, or another doubt; inactive = no such curve, though single readings can be large; an effect the other way counts as inactive or inconclusive.

Tests used:
[1] = P-glycoprotein substrates identified in KB-8-5-11 adenocarcinoma cell line, qHTS therapeutic library screen (AID 1346987); also: nearly all actives have a fitted effect of over 65% in size; also: potency is read from the fitted curve at half-maximal effect; as to activity change, negative = cytotoxicity: % is scaled to controls: 0 for no effect and ±100 for the full control effect
Outline: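 Human cervical adenocarcinoma KB-8-5-11 cells, selected in colchicine to over-express P-gp and assayed without it, were exposed for 72 h to titrated compounds. An ATP-based luminescent viability signal gave AC50.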

[2] = test system: Zika virus NS2B-NS3 protease (linked construct); test: Primary screen NINDS Rhodamine qHTS for Zika virus inhibitors (AID 1347160); also: % is scaled to controls: 0 for no effect and ±100 for the full control effect; nearly all actives have a fitted effect of over 55% in size
Outline: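 Single-chain NS2B-NS3 protease, 25 nM, pH 8.0; compounds preincubated 15 min. Activity: Rhodamine110 release from 1.5 microM substrate over 15 min, room temperature, data fitted to 4-parameter Hill.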

[3] = biological target: Calcium and integrin-binding protein 1 (Homo sapiens) (UniProt Q99828); test: Primary qHTS for Identification of Calcium Integrin Binding Protein 1 (CIB1) Competitor (AID 1508620);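 also: GST tagged CIB1 binding a fluorescein labelled alphaIIb integrin peptide tracer; top concentration of the series differs between compounds; % is scaled to controls: 0 for no effect and ±100 for the full control effect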
Outline: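 CIB1-GST (1 uM final) and compound incubated 15 min at room temperature before adding FITC-alphaIIb peptide tracer (100 nM final). Competition for binding read by fluorescence polarization (ex 480, em 540) after another 15 min at room temperature.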

[4] = Primary qHTS for inhibitors of nuclear receptor binding SET domain protein 2 (NSD2) in an isogenic RCH-ACV NSD2 p.E1099K mutant (9B) (AID 1645876); also: nearly all actives have a fitted effect of over 70% in size; also: potency is read from the fitted curve at half-maximal effect
[5] = biological target: Phospholipid hydroperoxide glutathione peroxidase GPX4 (Homo sapiens) (UniProt P36969); test: Primary qHTS Assay for Inhibitors of Recombinant Selenoprotein Glutathione Peroxidase 4 (GPX4) (AID 1845192); also: nearly all actives have a fitted effect of over 65% in size; as to activity change, negative = inhibition: % is scaled to controls: 0 for no effect and ±100 for the full control effect
Outline: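 NADPH consumption followed by fluorescence at 340/450 nm, t=0 and after 15 min at room temperature. Reaction started with cumene hydroperoxide (0.5 mM final) after 30 min compound–GPX4 preincubation; final 200 nM GPX4, 100 nM GR, 1 mM GSH, 0.5 mM NADPH.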

[6] = biological target: Luciferin 4-monooxygenase (Photinus pyralis) (UniProt P08659); test: Primary firefly luciferase (FLuc) qHTS assay for identification of artifact compounds. (AID 1845220); settings: outcome: dose series up to 54.1 µM unless noted; also: nearly all actives have a fitted effect of over 60% in size;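 as to activity change, negative = inhibition: plate controls were DMSO vehicle for no effect and no enzyme for full effect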
Outline: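 Compounds sat 15 min at room temperature with 10 uM luciferin and 10 uM ATP (pH 7.6 Tris acetate). Firefly luciferase (10 nM final) was then added, and luminescence was read 5 min later. Data normalized to no-enzyme and DMSO controls were Hill-fitted.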

[7] = test system: Nanoluciferase (engineered Oplophorus gracilirostris luciferase); test: Primary Nanoluciferase (NLuc) qHTS assay for identification of artifact compounds. (AID 1845222);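 also: 0% = DMSO and -100% = no enzyme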
Outline: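 Luminescence from secreted NLuc (filtered, 1:55-diluted S16 cell medium) read 5 min after Nano-Glo substrate; compounds preincubated 15 min, RT. Hill fits of inhibition normalized to DMSO and no-enzyme.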

[8] = Primary redox qHTS assay for identification of artifact compounds. (AID 1845223);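 also: 0% = DMSO and 100% = reference compound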
Outline: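 Redox-cycling detection via DTT (250 uM final) oxidation coupled to Amplex Red (25 uM)/HRP (250 mU/mL) in HBSS. 15 min preincubation plus 30 min after DTT, room temperature. Ex/Em 525/598 nm; 4-parameter Hill fit against DMSO and 10 uM DA3003.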

CRL-7250 = normal cell line; test: Cytotoxic Profiling of Annotated Libraries Using Quantitative High-Throughput Screening (AID 1296008); settings: Five cell lines viability, CellTiter-Glo ATP luminescence, 48-72 h; max response: active compounds read low; also: nearly all actives have a fitted effect of over 60% in size; also: potency is read from the fitted curve at half-maximal effect; as to max response: % is scaled to controls: 0 for no effect and ±100 for the full control effect
Outline: (§1)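 Cytotoxicity was measured as CellTiter-Glo ATP luminescence, read after 10 min at room temperature. Compound treatment of the cells lasted 48 or 72 hr at 37 degrees Celsius in a qHTS format.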

HaCat = test: as above; settings: Five cell lines viability, CellTiter-Glo ATP luminescence, 48-72 h; max response: active compounds read low
Outline: as §1

NIH3T3 = test: as above; settings: Five cell lines viability, CellTiter-Glo ATP luminescence, 48-72 h; max response: active compounds read low
Outline: as §1

C33A = test: Primary qHTS to identify gynecologic anti-cancer compounds using libraries of approved drugs and bioactive compounds (AID 1345084); settings: Gynecologic cancer cell panel viability, ATPlite luminescence, 48 h; series mostly up to 57.5 µM; also: nearly all actives have a fitted effect of over 55% in size; also: potency is read from the fitted curve at half-maximal effect
Outline: (§2)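 Measured: luminescence after ATPlite addition (15 min, RT). Exposure: 48 h, 37 C, 5% CO2.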

CASKI = test: as above; settings: Gynecologic cancer cell panel viability, ATPlite luminescence, 48 h; series mostly up to 57.5 µM
Outline: as §2

Es-2 = test: as above; settings: Gynecologic cancer cell panel viability, ATPlite luminescence, 48 h; series mostly up to 57.5 µM
Outline: as §2

Hek293T = test: as above; settings: Gynecologic cancer cell panel viability, ATPlite luminescence, 48 h, control line for the selectivity index; series mostly up to 57.5 µM
Outline: as §2

OV90 = test: as above; settings: Gynecologic cancer cell panel viability, ATPlite luminescence, 48 h; series mostly up to 57.5 µM
Outline: as §2

PA-1 = test: as above; settings: Gynecologic cancer cell panel viability, ATPlite luminescence, 48 h; series mostly up to 57.5 µM
Outline: as §2

Tov-21-G = test: as above; settings: Gynecologic cancer cell panel viability, ATPlite luminescence, 48 h; series mostly up to 57.5 µM
Outline: as §2

Tov112D = test: as above; settings: Gynecologic cancer cell panel viability, ATPlite luminescence, 48 h; series mostly up to 57.5 µM
Outline: as §2

HEK293 = test: Cytotoxic Profiling of Annotated Libraries Using Quantitative High-Throughput Screening (AID 1296008); settings: Five cell lines viability, CellTiter-Glo ATP luminescence, 48-72 h; max response: active compounds read low; also: nearly all actives have a fitted effect of over 60% in size; also: potency is read from the fitted curve at half-maximal effect
Outline: as §1

Phospholipid hydroperoxide glutathione peroxidase GPX4 (Homo sapiens), sequence (P36969 whole entry, looked up): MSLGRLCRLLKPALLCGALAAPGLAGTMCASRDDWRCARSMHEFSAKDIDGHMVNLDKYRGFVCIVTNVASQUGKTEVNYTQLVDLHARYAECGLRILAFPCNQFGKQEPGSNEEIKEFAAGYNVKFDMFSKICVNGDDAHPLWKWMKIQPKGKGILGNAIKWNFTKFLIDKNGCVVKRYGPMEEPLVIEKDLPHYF
Calcium and integrin-binding protein 1 (Homo sapiens), sequence (Q99828 whole entry, looked up): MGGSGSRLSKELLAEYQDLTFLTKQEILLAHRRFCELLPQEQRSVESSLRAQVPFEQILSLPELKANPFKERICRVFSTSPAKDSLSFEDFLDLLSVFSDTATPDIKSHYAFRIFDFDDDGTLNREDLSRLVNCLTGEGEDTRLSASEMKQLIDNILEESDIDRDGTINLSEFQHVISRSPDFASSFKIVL

Cc1ccc2c(c1)[C@H]1CN(C)CC[C@H]1N2C(=O)CSc1nnnn1-c1ccc(Cl)cc1
inactive: Potency [1] | Potency [2] | Potency [3] | Potency [4] | Potency [5] | outcome [6] | Potency [7] | Potency [8] | max response (CRL-7250) 0.988% | outcome (HaCat) | outcome (NIH3T3) | Potency (C33A) | Potency (CASKI) | Potency (Es-2) | Potency (Hek293T) | Potency (OV90) | Potency (PA-1) | Potency (Tov-21-G) | Potency (Tov112D)

CCCCCCC1C(=O)O[C@H](C)[C@H](NC(=O)c2cccc(NC=O)c2O)C(=O)O[C@@H](C)[C@@H]1OC(=O)CC(C)C (stereo not given in full)
active: Potency [4] 0.0115 µM | Potency (CRL-7250) 0.58 µM | Potency (HEK293) 0.164 µM | Potency (CASKI) 1 µM | Potency (Es-2) 0.355 µM | Potency (OV90) 0.355 µM
inactive: Potency [5] | outcome [6] | Potency [7] | Potency (Tov112D)

CC(C)[C@H]1OC(=O)[C@H](Cc2ccccc2)N(C)C(=O)[C@@H](C(C)C)OC(=O)[C@H](Cc2ccccc2)N(C)C(=O)[C@@H](C(C)C)OC(=O)[C@H](Cc2ccccc2)N(C)C1=O
active: Potency [1] 4.85 µM | Potency [4] 6.82 µM | Potency (CRL-7250) 4.85 µM | Potency (HEK293) 6.11 µM | Potency (PA-1) 7.94 µM
inactive: Potency [2] | Potency [3] | Potency [5] | outcome [6] | Potency [7] | Potency (C33A) | Potency (CASKI) | Potency (Es-2) | Potency (OV90) | Potency (Tov-21-G) | Potency (Tov112D)

CC1=CC2OC3CC(O)[C@](C)([C@@]2(C)C(O)C1=O)[C@]31CO1 (stereo not given in full)
inactive: Potency [2] | Potency [3] | Potency [5] | outcome [6] | Potency [7] | Potency [8]
active: Potency [1] 5.17 µM | Potency [4] 5.15 µM | Potency (CRL-7250) 5.8 µM | Potency (HEK293) 5.17 µM | Potency (NIH3T3) 4.11 µM | Potency (Es-2) 8.91 µM | Potency (Hek293T) 3.16 µM | Potency (PA-1) 3.16 µM

CN1CCC2=C(C1)c1ccccc1Cc1ccccc12
inactive: Potency [1] | Potency [2] | Potency [3] | Potency [5] | outcome [6] | Potency [7] | Potency [8] | outcome (CRL-7250) | outcome (HaCat) | max response (NIH3T3) 0.135% | Potency (C33A) | Potency (CASKI) | Potency (Es-2) | Potency (Hek293T) | Potency (OV90) | Potency (PA-1) | Potency (Tov-21-G) | Potency (Tov112D)

CC1=CC(=O)[C@@H](O)[C@@]2(C)C1C[C@H]1OC(=O)[C@H](O)[C@@]3(O)[C@@H](C)[C@@H](O)[C@H](O)C2[C@@]13C (stereo not given in full)
inactive: Potency [2] | Potency [3] | Potency [5] | outcome [6] | Potency [7] | Potency [8] | Potency (CASKI)
active: Potency [4] 1.27 µM | Potency (CRL-7250) 2.86 µM | Potency (HEK293) 2.02 µM | Potency (Tov-21-G) 11.2 µM

C[C@@H]1O[C@@H](OC2CCC3(C=O)C(CCC4C3CCC3(C)C(C5=CC(=O)OC5)C(O)CC43O)C2)[C@H](O)[C@H](O)[C@H]1O[C@@H]1O[C@H](CO)[C@@H](O)[C@H](O)[C@H]1O (stereo not given in full)
active: Potency [1] 6.11 µM | Potency [4] 2.42 µM | Potency (CRL-7250) 3.06 µM | Potency (HEK293) 3.85 µM | Potency (C33A) 5.62 µM | Potency (Es-2) 6.31 µM | Potency (Hek293T) 10 µM | Potency (Tov-21-G) 3.98 µM | Potency (Tov112D) 3.16 µM
inactive: Potency [2] | Potency [3] | Potency [5] | outcome [6] inactive [at 25.7 µM] | Potency [7] | Potency [8] | max response (NIH3T3) 4.35% | Potency (CASKI)

c1ccc([C@@H]2C[C@H]2NC2CCNCC2)cc1
inactive: Potency [1] | Potency [2] | Potency [3] | Potency [4] | Potency [5] | outcome [6] | Potency [8] | max response (CRL-7250) -8.87% | max response (HEK293) -16.2% | Potency (C33A) | Potency (CASKI) | Potency (Es-2) | Potency (Hek293T) | Potency (OV90) | Potency (PA-1) | Potency (Tov-21-G) | Potency (Tov112D)

C/C=C(\C)C(=O)OC1CC2C(CC=C3CC(OC4CC(OC)C(OC5CC(OC)C(OC6CC(OC)C(OC7CC(OC)C(O)C(C)O7)C(C)O6)C(C)O5)C(C)O4)CCC32C)C2(O)CCC(C(C)=O)C12C (stereo not given)
inactive: outcome [1] inactive [at 9.29 µM] | Potency [2] | Potency [3] | Potency [5] | activity change, negative = inhibition [6] 3.09% [at 11.6 µM] | activity, negative = inhibition [7] 1.71% [at 11.6 µM] | redox activity (% of DA3003) [8] 4.9% [at 11.5 µM] | max response (CRL-7250) -2.08% | outcome (HaCat) | outcome (NIH3T3) | activity change, negative = cytotoxicity (C33A) -3.2% [at 11.6 µM] | activity change, negative = cytotoxicity (CASKI) -11.1% [at 11.6 µM] | activity change, negative = cytotoxicity (Es-2) -0.231% [at 11.6 µM] | activity change, negative = cytotoxicity (Hek293T) -2.97% [at 11.6 µM] | activity change, negative = cytotoxicity (OV90) -21.5% [at 11.6 µM] | activity change, negative = cytotoxicity (PA-1) -6.71% [at 11.6 µM] | activity change, negative = cytotoxicity (Tov-21-G) 1.18% [at 11.6 µM] | activity change, negative = cytotoxicity (Tov112D) -0.393% [at 11.6 µM]

CN1Cc2c(ccc3c2OCO3)[C@@H]2[C@H]1c1cc3c(cc1C[C@@H]2O)OCO3
inactive: Potency [2] | Potency [3] | Potency [5] | outcome [6] | Potency [7] | Potency [8]
active: Potency [1] 1.61 µM | Potency [4] 2.84 µM | Potency (CRL-7250) 4.04 µM | Potency (HEK293) 3.6 µM | Potency (NIH3T3) 2.55 µM | Potency (C33A) 7.08 µM | Potency (Es-2) 4.47 µM | Potency (PA-1) 4.47 µM | Potency (Tov112D) 3.55 µM
